In the library only some 9.9% were active in any assay of this set; here they are far more common.
MCF10A rerep: A quantitative high throughput screen for small molecules that induce DNA re-replication in MCF 10a normal breast cells | MCF 10A DNA re-replication, Hoechst nuclear intensity, 48 h | Potency, µM (doses to about 46.1 µM), for the others: at the top dose activity, positive = re-replication, most hits filed as activators | 2.9% of 350,000 active | AID 624296, 2012; note: potency is the fitted concentration of half-maximal effect; % of control where 0% means no effect; nearly all actives have a fitted effect of over 50% in size
SW480 rerep: A quantitative high throughput screen for small molecules that induce DNA re-replication in SW480 colon adenocarcinoma cells. SW480 DNA re-replication, Hoechst DNA content imaging, 48 h. Potency, µM (series often up to 46.1 µM), for the others: top-dose re-replication activation, most hits filed as activators. 1.8% of 340,000 active; note: potency is the fitted concentration of half-maximal effect; % of control where 0% means no effect; nearly all actives have a fitted effect of over 55% in size
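Compounds, transferred as 23 nL by pin tool, were incubated with cells for 48 hr; DNA content per nucleus was then quantified by Hoechst staining and fluorescence plate imaging.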
KB-V1 MDR tox: qHTS assay for MDR1-selective chemotherapeutics: Primary screen using the drug-selected MDR subline cells KB-V1. KB-V1 MDR cells viability, CellTiter-Glo, 72 h. Potency, µM (top dose mostly 46.1 µM), hits mostly cytotoxic. 3.4% of 400,000 active. AID 1347076, 2019; note: potency is the fitted concentration of half-maximal effect; % is set by controls: 0 for no effect and ±100 for the full control effect; nearly all actives have a fitted effect of over 60% in size
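Potencies derive from concentration-effect curves fitted to normalized luminescence (CellTiter-Glo) of KB-V1 cells treated for 72 h at 37 degrees C in phenol-red-free DMEM containing 10% FBS.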
IL1B secr inh: qHTS for Inhibitors of Inflammasome Signaling: IL-1-beta AlphaLISA Primary Screen | THP-1 LPS/ATP IL-1B secretion, AlphaLISA, 16 h; stronger effect = lower value | activity change, % at 57.5 µM | 4.7% of 360,000 active | AID 743279, 2014; in the data active = activity change below about -50%; inconclusive = mostly about -30% to -49%; note: % is set by controls: 0 for no effect and ±100 for the full control effect
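THP-1 cells pretreated 1 hr with compounds (up to 57.5 uM final), then stimulated with LPS (250 ng/mL final) plus ATP (1.25 mM final); secreted IL-1B measured by AlphaLISA after 16 hr, decreased signal indicating inhibition.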
KB-3-1 tox: qHTS assay for MDR1-selective chemotherapeutics: Primary screen using the parental adenocarcinoma cell KB-3-1. AID 1347075, 2019. KB-3-1 viability, CellTiter-Glo ATP luminescence, 72 h. Potency, µM (highest dose often 46.1 µM), most hits filed as cytotoxic. 1.4% of 400,000 active; note: potency is the fitted concentration of half-maximal effect; % is set by controls: 0 for no effect and ±100 for the full control effect; nearly all actives have a fitted effect of over 60% in size
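KB-3-1 cells, DMEM (no phenol red) + 10% FBS; compound by pin transfer, 72 h, 37 °C. Readout: CellTiter-Glo luminescence after 10 min. Data normalized, curve-fitted.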
The depositor's hits bear a star; i = inactive; ? = inconclusive; . = not tested or not shown. Unless noted, calls come from the whole dose curve; as a rule, active = well fitted curve in the direction sought with a large enough effect; inconclusive = small, poorly fitted or top-dose-only effect, or another doubt; inactive = no such curve, though single readings can be large; an effect the other way counts as inactive or inconclusive.

SMILES	MCF10A rerep	SW480 rerep	KB-V1 MDR tox	IL1B secr inh	KB-3-1 tox
CCn1c(SCC(=O)Nc2nc3ccc(OC)cc3s2)nc2c1c(=O)n(C)c(=O)n2C	1.4%	2.2%	2.06µM*	?	i
O=[N+]([O-])c1cc(Cl)c(Cl)c(Cl)c1Cl	1.1%	25.1%	i	-92.7*	i
CN(C(=O)Nc1ccc(C(C)(C)C)cc1)C1CCCCC1	3.5%	-15.8%	?	12.1	i
CCOC(=O)C1(Cc2ccccc2)CCN(Cc2ccc3c(c2)OCCO3)CC1	-9.6%	4.4%	i	18.5	i
CCCOc1ccc(NC(=O)C2CC(=O)N/C(=N/N=C(\C)CCc3ccc4c(c3)OCO4)S2)cc1 (stereo not given)	?	-10.6%	i	7.7	i
OCCN1CCN(c2ncnc3c2c(-c2ccccc2)cn3-c2ccc(Br)cc2)CC1	?	14.8%	?	-83.2*	i
O=C(CCSc1ccccc1)Nc1ccccc1C(=O)N1CCCC1	0.0%	5.8%	?	1.7	?
CCOc1ccc(/C=N/NC(=O)c2cc(-c3ccco3)nc3ccccc23)cc1	4.11µM*	?	i	-14.8	i
CCc1ccc(Nc2ncccc2C#N)cc1	0.2%	-165.4%	i	-59.3*	i
CC(C)c1nc(SCC(=O)c2ccc(F)cc2)c2ccccc2n1	3.26µM*	?	i	-57.2*	i
CCCCCCCC(=O)NNC(=O)c1c(O)c2ccccc2n(CC)c1=O	?	?	18.4µM*	19.6	?
CCN1CC2=C(OC(N)=C(C#N)C2c2ccccc2)/C(=C\c2ccccc2)C1 (stereo not given)	23.1µM*	?	i	-15.9	?
O=C(c1ccccc1)c1c(-c2ccccc2)[nH]n(-c2ccccc2)c(=O)c1=O	16.5%	-8.3%	i	13.1	i
CCn1c(SCC(=O)Nc2ccc(N3CCOCC3)cc2)nnc1-c1ccc(OC)cc1	-3.7%	3.3%	16.4µM*	55.3	i
CCn1c(=O)c(C(=O)NCCc2ccccc2)c(O)c2ccccc21	?	9.2%	?	33.4	i
CCCCC(=NCCc1c(C)[nH]c2ccc(OC)cc12)C1=C(O)CC(c2ccccc2)CC1=O (stereo not given)	2.59µM*	7.31µM*	5.8µM*	9.4	3.66µM*
Cc1ccc(C(=O)CSc2nc(C(C)C)nc3ccccc23)cc1	-0.7%	-6.1%	i	-17.5	i
CCOc1nc(-c2ccccc2)ccc1-c1noc(COC)n1	23.7%	?	23.1µM*	-2.4	i
CCC(C)n1c(NC(=O)c2ccccc2)c(C#N)c2nc3ccccc3nc21 (stereo not given)	1.3µM*	5.17µM*	?	-16.6	?
CC(OC(=O)c1nc(Cl)ccc1Cl)C(=O)Nc1ccc2c(c1)OCCO2 (stereo not given)	1.64µM*	-37.0%	i	24.5	i
CCOc1ccc(C2c3c(oc4ccc(C)cc4c3=O)C(=O)N2CCCN(C)C)cc1 (stereo not given)	.	.	?	.	i
CCOC(=O)N/N=C/c1cn(Cc2ccc(Cl)cc2)c2ccccc12	4.5%	3.1%	?	-5.9	?
C=CCNC(=S)NNc1nc(N2CCCC2)nc(N2CCCC2)n1	1.1%	3.7%	i	-6.5	i
CNC(=S)N/N=C1\C(=O)c2cccc3cccc1c23	10µM*	?	?	-97.8*	?
CCOC(=O)C1CCCCN1C(=O)CCn1nnnc1CN1CCOCC1 (stereo not given)	-3.3%	-38.3%	i	0.0	i
SMILES	MCF10A rerep	SW480 rerep	KB-V1 MDR tox	IL1B secr inh	KB-3-1 tox
COC(=O)CSc1nnc2n1C(C)(C)Cc1ccccc1-2	4.8%	-0.6%	i	-11.5	i
CSc1cccc(NC(=O)CN(Cc2ccc(Cl)cc2)S(C)(=O)=O)c1	1.6%	-0.9%	11.6µM*	-1.9	i
COCCCN1C(=O)C(CC(=O)NCCc2ccccn2)CC(C(=O)N(C(C)C)C(C)C)=C1C (stereo not given)	.	.	i	?	i
COc1ccc(NS(=O)(=O)c2cc(NC(=O)Cc3cccs3)ccc2C)cc1	16.4µM*	?	i	8.7	i
O=C(CSc1nnc(-c2cccc(F)c2)o1)N1CCCC1	-0.8%	-3.7%	i	-7.4	i
CCSc1nnc(NC(=O)c2ccc(Br)s2)s1	-7.5%	-4.2%	i	-21.6	?
COC(=O)c1[nH]c2ccccc2c1NC(=O)CNC1CCCCC1	?	-2.2%	18.4µM*	17.3	i
CC(C)N(C(=O)COC(=O)c1ccccc1C(=O)c1ccc(Cl)c([N+](=O)[O-])c1)C(C)C	?	?	i	-102.4*	i
Cc1cc(C)cc(NC(=O)Nc2ccc(NC(=O)c3ccccc3O)cc2)c1	18.4µM*	20.6µM*	i	-5.1	i
CC(C)(C)NC(=O)c1ccccc1NC(=O)C1CC(=O)N(C2CCCCC2)C1 (stereo not given)	0.1%	-15.7%	i	-3.0	i
COc1ccc(NC(=O)C2=CCN(S(=O)(=O)c3ccccc3)CC2)cc1OC	-3.2%	-6.7%	i	-4.9	i
N#Cc1ccccc1S(=O)(=O)Nc1ccc2c(c1)C(=O)OC2	-1.2%	-10.4%	i	9.4	i
COC(=O)c1nc(-c2ccc(C)cc2)oc1N(C)C	5.0%	-3.8%	?	-15.3	i
CCOC(=O)C1(Cc2ccccc2)CCN(Cc2ccc(C3CCCCO3)s2)CC1 (stereo not given)	16.4µM*	11.5%	?	17.3	i
CCN(CC(=O)Nc1ccc2c(c1)OCCO2)Cc1nc2cc(Cl)ccc2c(=O)[nH]1	?	-1.1%	20.6µM*	34.2	i
Cc1c(Nc2ccc3nonc3c2[N+](=O)[O-])c(=O)n(-c2ccccc2)n1C	1.9%	-4.5%	i	15.1	i
O=[N+]([O-])c1ccc(/C=N/Nc2nc(N3CCCCCC3)nc(N3CCCCCC3)n2)o1	?	?	?	?	6.51µM*
CCOc1cc(CNCCCN2CCOCC2)ccc1OCC(=O)NC(C)(C)C	2.9%	4.6%	i	9.9	i
O=C(Nc1ccccc1N1CCCCC1)C1CCN(C(=O)c2ccc(Cl)cc2)CC1	?	10.5%	?	-71.6*	i
COc1ccc(-c2csc(NC(=O)CSc3nc(C)cs3)n2)cc1	-2.4%	-10.7%	i	34.4	i
Cc1ccc(N=Nc2c(=O)[nH]n3c(C)cc(C)nc23)cc1	0.2%	-3.3%	i	-19.7	i
CC(=O)Nc1cc(OC(C)=O)c2nonc2c1OC(C)=O	?	2.91µM*	i	4.8	?
CC(=O)c1ccc(NC(=O)C(Cc2ccccc2)NS(=O)(=O)c2ccc3c(c2)CCC(=O)N3)cc1 (stereo not given)	.	.	i	.	i

High-throughput results from PubChem.
